This passage reports growth results from PubChem BioAssay (NCI).

Test systems include NCI-H23 lung; NCI-H226 lung; NCI-H322M lung; HOP-62 NSCLC; NCI-H460 lung; HOP-92 NSCLC; NCI-H522 lung; A549/ATCC NSCLC; 786-0 renal; COLO 205 colon; DU-145 prostate; K-562 leukemia; MALME-3M melanoma; MDA-MB-231 breast; RXF 393 renal; SF-268 CNS; SF-295 CNS; SF-539 CNS; UACC-257 melanoma; M14 melanoma.
Common to all, as to test: NCI-60 one-dose screen, 48 h (100 = growth as untreated, 0 = no growth, -100 = all killed)
Details in all cases: 10 µM unless noted

The structures appear in SMILES notation. The panel holds about 83,000 compounds, 20% with a hit somewhere; the sample as a whole holds those more often.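 Cell lines were cultured in 96-well plates, exposed to a single compound concentration, and assessed for percent growth 48 hours later.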 A number with no mark means an inactive call. Activity calls are given as the source filed them. How the source made its calls: active means growth percent below 10; inactive means the rest.

Turning to `O=C1CC2C=CCN2C=C1NC(=O)c1ccccc1` (centres undefined), the growth is 101% with NCI-H23 lung; 102% with NCI-H226 lung; 99.8% in the assay with NCI-H322M lung; 114% in the assay with HOP-62 NSCLC; 111% with NCI-H460 lung; 110% with HOP-92 NSCLC. Besides, the growth in the assay with NCI-H522 lung was 104%; in the assay with A549/ATCC NSCLC, 92.6%; in the assay on 786-0 renal, 98.5%; in the assay with COLO 205 colon, 102%; in the assay on DU-145 prostate, 103%; in the assay on K-562 leukemia, 92.7%. The growth with MALME-3M melanoma was 93.9%; in the assay with MDA-MB-231 breast, 112%; in the assay on RXF 393 renal, 105%; with SF-268 CNS it was 98.7%; in the assay on SF-295 CNS, 98%; in the assay on SF-539 CNS, 107%. Moreover, the growth in the assay with UACC-257 melanoma was 99.8%.
In the case of `CN(C)c1ccc(Cc2cc(-c3ccccc3)nn(C/C(=N/O)c3ccccc3)c2=O)cc1`, the growth in the assay with NCI-H23 lung is 57.4%; with NCI-H226 lung, 60.5%; in the assay on NCI-H322M lung it was 80.4%; with HOP-62 NSCLC, 75.1%; with NCI-H460 lung, 42.6%; with HOP-92 NSCLC it was 55.9%. The growth is 41.2% with NCI-H522 lung; 30.2% in the assay with A549/ATCC NSCLC; 75.4% in the assay with 786-0 renal; 58.4% in the assay on COLO 205 colon; 91.8% in the assay with DU-145 prostate; 29.5% in the assay on K-562 leukemia. The growth is 66.2% in the assay on MALME-3M melanoma; 54% in the assay on MDA-MB-231 breast; 61.4% in the assay on RXF 393 renal; 55.8% in the assay with SF-268 CNS; 45.5% in the assay on SF-295 CNS; 84.3% in the assay with SF-539 CNS. In addition, in the assay with UACC-257 melanoma, the growth is 62.8%.
Turning to `N#C/C(=C\c1cccc2cnccc12)N1N=NC2C=CC=CC21` (centres undefined), the growth in the assay with NCI-H23 lung was 48.5%; in the assay on NCI-H226 lung, 68.7%; with NCI-H322M lung, 67.2%; in the assay on HOP-62 NSCLC, 79.9%; in the assay with NCI-H460 lung it was 40.8%; in the assay with HOP-92 NSCLC, -14.6% (active). Besides, the growth with NCI-H522 lung is 14.1%; in the assay with A549/ATCC NSCLC, 64.2%; in the assay on 786-0 renal it was 53.1%; with COLO 205 colon it was 47.4%; in the assay with DU-145 prostate, 8.33% (active); in the assay with K-562 leukemia, 12.4%. Moreover, the growth with MALME-3M melanoma is 36%; with MDA-MB-231 breast, 9.44% (active); with RXF 393 renal it was -17.1% (active); in the assay on SF-268 CNS, 56.6%; in the assay with SF-295 CNS it was 98.4%; with SF-539 CNS, 45.7%. The growth in the assay with UACC-257 melanoma was 46.9%; in the assay on M14 melanoma, 32.6%.
Regarding `COc1cccc2cc(N(C)c3ncnc4ccccc34)ccc12`, the growth with NCI-H23 lung was 15.5%; with NCI-H226 lung it was 46.2%; in the assay on NCI-H322M lung, 48%; with HOP-62 NSCLC, 23.3%; in the assay with NCI-H460 lung, 4.58% (active); in the assay with HOP-92 NSCLC it was 28.1%. The growth was -9.69% (active) with NCI-H522 lung; 13.5% in the assay with A549/ATCC NSCLC; 29.5% with 786-0 renal; -13.8% (active) in the assay on COLO 205 colon; 10.3% in the assay on DU-145 prostate; 9.92% (active) in the assay with K-562 leukemia. Further, the growth in the assay on MALME-3M melanoma is 39.4%; with MDA-MB-231 breast it was 31.3%; with RXF 393 renal it was 25.9%; with SF-268 CNS, 30.2%; with SF-295 CNS it was 11%; in the assay on SF-539 CNS, -28.5% (active). Further, in the assay on UACC-257 melanoma, the growth was 25.3%.
Regarding `C=C(C)[C@@H]1CCC[C@]2(C(=O)OC)CC[C@]3(C)[C@@H](CC[C@@H]4[C@@]5(C)CCCNC(C)(C)[C@@H]5CC[C@]43C)[C@@H]12`, the growth with NCI-H23 lung is 96%; with NCI-H226 lung, 84.4%; in the assay with NCI-H322M lung, 79.6%; in the assay on HOP-62 NSCLC it was 85.5%; in the assay with NCI-H460 lung, 94.4%; in the assay on HOP-92 NSCLC, 70.7%. Moreover, the growth in the assay on NCI-H522 lung is 91.8%; in the assay on A549/ATCC NSCLC, 91.9%; in the assay on 786-0 renal it was 90.1%; with COLO 205 colon it was 76.1%; with DU-145 prostate it was 105%; in the assay on K-562 leukemia, 55.4%. Further, the growth with MALME-3M melanoma was 79.6%; in the assay with MDA-MB-231 breast it was 85.5%; in the assay on RXF 393 renal it was 90.9%; with SF-268 CNS, 93.4%; with SF-295 CNS, 104%; in the assay with SF-539 CNS it was 98.7%. For the same compound, in the assay with UACC-257 melanoma, the growth was 98.9%.
For `C#CCOc1ccc(C2=NN(CCCC)C3N=C(Cl)c4ncn(CCCC)c4N23)cc1OCC#C` (centres undefined), the growth was 86.9% in the assay on NCI-H23 lung; 90.5% with NCI-H226 lung; 88.8% with NCI-H322M lung; 90.4% with HOP-62 NSCLC; 88.6% with NCI-H460 lung; 73.6% in the assay with HOP-92 NSCLC. Besides, the growth is 74.7% in the assay on NCI-H522 lung; 80.3% with A549/ATCC NSCLC; 102% in the assay with 786-0 renal; 103% in the assay with COLO 205 colon; 94.1% in the assay with DU-145 prostate; 71.2% in the assay on K-562 leukemia. Further, the growth in the assay with MALME-3M melanoma was 107%; in the assay with MDA-MB-231 breast it was 91.7%; with RXF 393 renal, 76.1%; in the assay with SF-268 CNS it was 90.1%; with SF-295 CNS, 88.4%; in the assay with SF-539 CNS, 101%. In addition, the growth in the assay on UACC-257 melanoma is 85.7%.
With `O=C(O)CCCN1C(=O)CSC1=S`, the growth with NCI-H23 lung was 104%; in the assay on NCI-H226 lung, 111%; in the assay with NCI-H322M lung, 100%; with HOP-62 NSCLC it was 103%; in the assay with NCI-H460 lung, 101%; in the assay on HOP-92 NSCLC, 103%. Also, the growth in the assay with NCI-H522 lung was 93.3%; in the assay on A549/ATCC NSCLC it was 105%; in the assay on 786-0 renal, 102%; in the assay with COLO 205 colon, 120%; in the assay with DU-145 prostate, 107%; in the assay on K-562 leukemia, 103%. Moreover, the growth in the assay on MALME-3M melanoma was 102%; in the assay on MDA-MB-231 breast, 107%; in the assay on RXF 393 renal it was 107%; with SF-268 CNS it was 93.9%; with SF-295 CNS, 106%; with SF-539 CNS it was 102%. In addition, the growth in the assay on UACC-257 melanoma is 95.9%.
For the compound `Nc1ncc(-c2ccc3ncnc(N4CCc5cc(F)c(Cl)cc54)c3c2)cc1C=O`, the growth is 31.6% with NCI-H23 lung; 37.2% with NCI-H226 lung; 2.51% (active) with NCI-H322M lung; 15.2% with HOP-62 NSCLC; 11.8% in the assay with NCI-H460 lung; -22.8% (active) in the assay with HOP-92 NSCLC. Moreover, the growth in the assay on NCI-H522 lung was 26.7%; in the assay with A549/ATCC NSCLC, 7.18% (active); in the assay on 786-0 renal, 8.62% (active); in the assay with COLO 205 colon, 19.6%; in the assay with DU-145 prostate, 10.1%; in the assay on K-562 leukemia, 35.5%. Moreover, the growth is -15.5% (active) in the assay with MALME-3M melanoma; 26.4% with MDA-MB-231 breast; -35% (active) in the assay with RXF 393 renal; 18.1% in the assay with SF-268 CNS; 6.94% (active) in the assay on SF-295 CNS; 12.1% in the assay with SF-539 CNS. Moreover, the growth is 24.6% with UACC-257 melanoma and 19% with M14 melanoma.
